# Test results as given in PubChem BioAssay (NCI).
# The panel holds about 83,000 compounds, 20% with a hit somewhere; the sample as a whole holds those more often.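 Values shown are percent growth following 48 h exposure of cells in 96-well plates to a single concentration of compound; below 10 was considered active.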 Values without a mark were called inactive. Active and inactive are the calls of the source.
# Experiments:
# Experiment in all cases: NCI-60 one-dose screen, 48 h (100 = growth as untreated, 0 = no growth, -100 = all killed)
# Conditions in all cases: 10 µM
# SK-MEL-2 melanoma = test system: SK-MEL-2 melanoma
# SN12C renal = test system: SN12C renal
# UO-31 renal = test system: UO-31 renal
# TK-10 renal = test system: TK-10 renal
# ACHN renal = test system: ACHN renal
# CAKI-1 renal = test system: CAKI-1 renal
# A498 renal = test system: A498 renal
# CCRF-CEM leukemia = test system: CCRF-CEM leukemia
# MOLT-4 leukemia = test system: MOLT-4 leukemia
Structure (SMILES),growth (SK-MEL-2 melanoma),growth (SN12C renal),growth (UO-31 renal),growth (TK-10 renal),growth (ACHN renal),growth (CAKI-1 renal),growth (A498 renal),growth (CCRF-CEM leukemia),growth (MOLT-4 leukemia)
COc1ccc2ncc(C#Cc3cncc(C(=O)Nc4ccc(CN5CCN(C)CC5)c(C(F)(F)F)c4)c3)n2n1,-55.3% (active),-93.5% (active),-90.1% (active),-76% (active),-98.3% (active),-75.8% (active),31.7%,2.67% (active),-26.7% (active)
C[C@H]1[C@H](C)CC[C@]2(COC(=O)CCC(=O)NCC#CCN3CCNCC3)CC[C@]3(C)C(=CC[C@@H]4[C@@]5(C)CCCNC(C)(C)[C@@H]5CC[C@]43C)[C@H]12,96.3%,64.9%,42.9%,70.9%,59.4%,49.1%,,12.5%,
Nc1nnc(-c2c[nH]c3ccc(F)cc23)c(-c2c[nH]c3ncccc23)n1,93.7%,46.9%,37.9%,82.9%,51.6%,,104%,61.6%,48.8%
O=C1NC(=NC23CC4CC(CC(C4)C2)C3)N/C1=C\c1ccc2ncoc2c1,-92.4% (active),2.78% (active),1.68% (active),24.2%,-10.4% (active),,,-6.48% (active),10.6%
Cn1cc(/C=N/Nc2cccc(Cl)n2)c2ccccc21,87.5%,69.6%,40.7%,113%,71.4%,66.9%,101%,48.2%,32.9%
O=C(CNc1nc(-c2ccccc2)cs1)Nc1cccc(Cl)c1,38.2%,41.4%,9.97% (active),52.5%,,28.4%,66.5%,26.3%,7.42% (active)
COc1ccc2[nH]c(=O)c(CSc3nccc(-c4ccc(Cl)cc4)n3)cc2c1,42.9%,34.4%,7.11% (active),19.6%,-46.2% (active),-75.9% (active),45.5%,32.6%,22%
O=c1[nH]c2ccccc2cc1CSc1ccc(Nc2nccc(-c3ccc4c(c3)OCO4)n2)cc1,108%,96%,95.6%,89.4%,94.7%,98%,121%,98.4%,102%
COc1cnc2c(c1)C(=O)c1c-2n(CCCNCCO)c(=O)c2cc(OC)c(OC)cc12,104%,18.4%,34%,101%,3.42% (active),,,12.8%,12.8%
Brc1ccc(/C=C/c2n(Cc3ccc4ccccc4c3)c3ccccc3[n+]2Cc2ccc3ccccc3c2)cc1,-88.9% (active),-58.9% (active),44.6%,-63.2% (active),-31.6% (active),-29.9% (active),54.9%,-14.2% (active),-7.46% (active)
COc1cnc2c(c1)C(=O)c1c-2n(CCCNC(C)C)c(=O)c2cc(OC)c(OC)cc12,107%,25%,29.5%,87.6%,3.23% (active),15.2%,105%,16.2%,16.5%
CC(=O)Nc1ccc(-c2cn(-c3cccc(C(=O)Nc4cc(CN5CCOCC5)cc(C(F)(F)F)c4)c3)nn2)cn1,-84.6% (active),-93.2% (active),-93.5% (active),-99.3% (active),-100% (active),-91.9% (active),-95.5% (active),-5.47% (active),-22.2% (active)
C=C[C@H]1[C@H](O[C@@H]2OC(CO)[C@@H](O)[C@H](O)C2OC(=O)c2c(O)cc(O)cc2-c2cccc(O)c2)OC=C2C(=O)OCC[C@H]21 (stereo not given in full),106%,102%,89.3%,102%,,93.9%,106%,106%,
NS(=O)(=O)c1ccc(NC(=O)CSc2ccc(-c3ccc(Cl)cc3)nn2)c(Br)c1,82.9%,39.1%,91%,94.6%,24.7%,67%,0.192% (active),83.7%,90.6%
O=C(c1ccccc1)n1ccc(-c2cc3cc(Br)ccc3oc2=O)n1,16.8%,27.4%,11.7%,34.7%,8.46% (active),15.2%,117%,4.71% (active),14.8%
CC(=C(c1ccc(OCCN2CCCCCC2)cc1)c1ccc(OCCN2CCCCCC2)cc1)c1ccc(Cl)cc1,-91.7% (active),-92.4% (active),-100% (active),-98% (active),,-100% (active),-90.9% (active),-61.5% (active),
O=S(=O)(Nc1ncccn1)c1ccc(-n2c(-c3ccc(Br)cc3)nc(-c3ccccc3)c2-c2ccccc2)cc1,56.8%,35.9%,20.1%,56.7%,38.5%,23.7%,-1.34% (active),18.6%,22.4%
C/C(=N\N=C\c1ccc(Cl)c([N+](=O)[O-])c1)c1ccc2c(c1)Nc1ccccc1S2,69.4%,37.2%,76.9%,77%,45.6%,60.3%,91.8%,56.4%,40.3%
C=C1CCC2C3(C)COC(c4c(F)cccc4F)OC3CCC2(C)C1C/C=C1/C(=O)OCC1O (stereo not given),-44.7% (active),-24.1% (active),-91.6% (active),-23.2% (active),-97.8% (active),2.15% (active),141%,13.9%,11.4%
CC(=O)c1cc(C(=O)N2c3ccccc3Sc3ccccc32)n2ccc(C)cc12,72.5%,42.3%,35.1%,78.9%,29.1%,35.3%,,24.8%,22.6%
COc1ccccc1[C@H]1C(C(=O)c2ccc(O)cc2)C2(N[C@@H]1c1ccccc1)C(=O)Nc1ccc(Br)cc12 (stereo not given in full),32.1%,25%,27.9%,51%,31.9%,18.7%,,22%,-9.09% (active)
